# USP30 block – inhibitors of human USP30 deubiquitinase; AID 1645860; purified USP30, Ub-rhodamine cleavage fluorescence; inhibition, % at 25 µM; hit rate 5.3% among 47,000
# USP8 inh – human USP8 deubiquitinase inhibition. P40818. purified USP8, Ub-rhodamine cleavage fluorescence, 30 min. inhibition, % at 20 µM. hit rate 4.2% among 47,000
# USP10 inh – inhibitors of human USP10 deubiquitinase. Q14694. purified USP10, Ub-rhodamine fluorescence, 60 min. inhibition, % at 20 µM. hit rate 1.1% among 47,000. AID 1645856
# Target sequence (Q14694 whole entry, looked up): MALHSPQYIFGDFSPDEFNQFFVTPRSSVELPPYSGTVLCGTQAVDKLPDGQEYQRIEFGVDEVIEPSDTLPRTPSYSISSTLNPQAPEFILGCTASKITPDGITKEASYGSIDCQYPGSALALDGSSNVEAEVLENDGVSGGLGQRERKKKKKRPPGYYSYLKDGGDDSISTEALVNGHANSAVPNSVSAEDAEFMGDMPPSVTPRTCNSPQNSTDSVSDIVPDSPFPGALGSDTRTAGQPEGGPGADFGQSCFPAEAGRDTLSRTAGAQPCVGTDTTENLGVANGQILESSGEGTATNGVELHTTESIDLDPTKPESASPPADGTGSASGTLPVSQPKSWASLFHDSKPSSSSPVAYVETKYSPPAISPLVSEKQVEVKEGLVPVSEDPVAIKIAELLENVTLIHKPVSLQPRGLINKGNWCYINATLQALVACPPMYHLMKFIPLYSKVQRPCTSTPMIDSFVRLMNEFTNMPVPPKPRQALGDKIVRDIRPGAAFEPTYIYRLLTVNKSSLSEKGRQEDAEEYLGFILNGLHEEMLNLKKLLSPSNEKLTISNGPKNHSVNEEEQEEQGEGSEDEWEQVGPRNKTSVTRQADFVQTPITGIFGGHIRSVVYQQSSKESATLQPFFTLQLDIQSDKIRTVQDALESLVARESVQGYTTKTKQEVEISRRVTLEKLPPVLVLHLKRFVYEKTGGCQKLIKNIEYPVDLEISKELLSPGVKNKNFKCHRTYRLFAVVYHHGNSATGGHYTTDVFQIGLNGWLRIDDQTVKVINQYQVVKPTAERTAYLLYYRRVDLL
# USP17 block – blocks human USP17 ubiquitin-rhodamine cleavage; A8MUK1; AID 1645855; inhibition, % at 50 µM; purified USP17, Ub-rhodamine cleavage fluorescence, 3 h; hit rate 6.5% among 47,000
# USP28 block – inhibitors of human USP28 deubiquitinase | hit rate 3% among 47,000 | inhibition, % at 25 µM | purified USP28, Ub-rhodamine cleavage fluorescence, 30 min | Q96RU2
# Active calls of the source: *; . = no result shown. Hits are enriched below; roughly 14% of the tested compounds scored in any of these assays. Rule as the data show it: active = inhibition above about 30%; inactive = the rest.
SMILES,USP30 block,USP8 inh,USP10 inh,USP17 block,USP28 block
Cc1sc(-c2cccnc2)nc1OC(=O)c1ccc(Cl)c(Cl)c1,62*,-26,5,38*,6
O=C(COc1ccc(C(=O)c2ccccc2)cc1)Nc1ccc2c(c1)OCO2,15,-18,5,0,23
Cc1ccc(-n2nnc(C(=O)NC3CCCC3)c2N)cc1,19,21,0,5,6
COc1ccc(N2CCCS2(=O)=O)cc1NC(=O)c1ccccc1OC,0,-3,-8,11,35*
O=C(COC(=O)c1cc(=O)[nH]c2ccccc12)c1ccc(Cl)cc1,-9,16,-2,-4,-10
COc1ccc(-c2cc(C(F)F)n3ncc(C(=O)N(Cc4ccccc4)Cc4ccccc4)c3n2)cc1,1,6,5,-5,-1
O=C(C1CC1)N1CCC2(C1)c1ccccc1S(=O)(=O)N2Cc1ccc(F)cc1 (centres undefined),36*,8,2,14,8
CN(C[C@H]1C[C@]2(C)[C@@H](CCCC[C@]2(C)O)N1C)C(=O)c1ncccc1O,-41,-19,-5,-9,-17
CN1CCN(c2ncc(NC(=O)c3ccc(Cl)cc3Cl)cn2)CC1,-4,-61,0,-17,16
CC(=O)c1sc(NC(=O)c2cccc(S(=O)(=O)Nc3ccccc3F)c2)nc1-c1ccccc1,27,17,27,32*,10
CCC(CC)C(=O)c1c[nH]c(C(=O)NCc2cccs2)c1,38*,5,0,27,0
O=C1c2c(O)cccc2C2(Oc3cccc4cccc(c34)O2)C2OC12 (centres undefined),33*,84*,34*,98*,60*
CCCc1ccc(S(=O)(=O)NCc2ccccc2F)cc1,15,6,8,21,20
Cc1cccc(NC(=O)NCCc2cn(C)c3ncccc23)c1C,1,2,0,-2,0
Cc1ccnc(NC(=O)CCc2nnc3ccc(N4CCCC4)nn23)c1,0,1,0,-1,-10
O=C(COC(=O)Cn1cnc2ccccc21)Nc1ccc2c(c1)OCCO2,2,1,-5,-3,56*
COc1cccc(Cc2nc(-c3nnn(Cc4ccc(F)cc4)c3C)no2)c1,-34,1,-4,0,3
CC(C)CCN1C(=O)C2C(C(=O)Nc3ccc(F)cc3)C3(C)C=CC2(O3)C1C(=O)NC1CCCCC1 (centres undefined),36*,8,1,24,17
COc1ccccc1-c1nnc(SCC(=O)c2ccc3c(c2)NC(=O)CO3)n1Cc1ccco1,-16,-9,0,37*,5
CCNC(=O)c1ccc(N2CCNCC2)c(NS(=O)(=O)c2cc(C)c(C)cc2C)c1,10,46*,-3,5,7
O=C(N[C@@H]1CC[C@H]2Oc3ccccc3N[C@H]2[C@@H]1O)c1ccccc1F,20,11,7,5,0
O=C(O)c1ccc2c(cnn2CC(=O)N2CCCCCC2)c1,-2,-4,1,-21,-18
Cc1cccc(Cn2cnc3c(nnn3Cc3ccccc3F)c2=O)c1,-44,5,5,23,30*
COc1ccc2c(c1)c1ncn(CCCn3ccnc3)c(=O)c1n2C,-1,5,1,1,1
O=C(NCc1ccncc1)C1CCCN(c2ncnc3nc[nH]c23)C1 (centres undefined),6,2,-2,1,-1
SMILES,USP30 block,USP8 inh,USP10 inh,USP17 block,USP28 block
COc1ccc(CN(Cc2cc3cc(C)c(C)cc3[nH]c2=O)C(=O)NC2CCCCC2)cc1,-122,-6,0,3,-50
COc1cccc(-c2cc(CC(=O)NCc3c(F)cccc3F)no2)c1,27,28,-1,45*,18
Fc1cccc(Cn2cc(-c3noc(-c4cccnc4)n3)nn2)c1,-5,21,3,63*,-3
NS(=O)(=O)c1ccc(NS(=O)(=O)c2ccc(NC(=O)Nc3ccc(Cl)cc3)cc2)cc1,49*,23,27,41*,75*
Cc1nnc(Nc2ccc(C(=O)Nc3c(Cl)cccc3Cl)cc2)c2ccccc12,-36,-4,-7,-15,0
Cc1nc2c(-c3ccccc3)noc2c(=O)n1CC(=O)O,31*,5,4,8,8
C=C[C@]1(C)CC[C@]2(C)[C@H](C[C@@H](O)[C@H]3[C@]4(C)CCC[C@@]32OC4=O)C1,29,1,0,9,1
COc1cccc(C(=O)NCCSc2ccc(F)cc2)c1,20,7,3,15,26
O=C(NCc1ccccc1)c1cnn2c3c(cnc12)CCCCC3,14,-9,0,11,8
Nc1nccc(-c2ccc3c(c2)CCC3)n1,-16,-3,-1,-5,-8
CC(C)(C)OC(=O)N1CCN(C(=O)Cn2c(=O)nc(-c3ccccc3)c3ccccc32)CC1,59*,-8,2,33*,7
COc1ccc(C(NC(=O)c2nc3n(n2)-c2ccccc2S(=O)(=O)N3)C(C)C)cc1 (centres undefined),14,9,30*,33*,18
COc1ccc(/C=C/c2nc(-c3ccc4oc(C)nc4c3)no2)cc1,6,31*,-2,.,13
O=C(NC1CCN(c2ccccc2)C1=O)c1ccc2c(c1)OCO2 (centres undefined),-5,-86,-2,-16,0
Cc1ccc(CNC(=O)CCc2c(C)nn(-c3cc(N4CCOCC4)ncn3)c2C)cc1,-8,-1,-4,-1,0
O=C1c2c(O)ccc(O)c2C2(Oc3cccc4cccc(c34)O2)C2OC12 (centres undefined),89*,39*,14,97*,72*
COc1ccc(CNC(=O)[C@H](CCSC)NC(=O)N2CCn3c2nc2ccccc23)cc1,44*,3,1,9,-3
COC(=O)c1oc2c(c1C)C(=O)CC(c1cccc(Cl)c1)C2 (centres undefined),0,-9,0,3,-6
COc1ccc(C2CC(=O)Nc3n[nH]c(-c4ccccc4)c32)c(OC)c1 (centres undefined),44*,-25,5,41*,10
Fc1ccc(-c2cnc(N3CCOCC3)nc2)cc1,4,3,2,12,1
Cc1ccc(NC(=O)/C=C/c2cccc(C(F)(F)F)c2)c(O)c1,45*,1,6,58*,27
CC1(C)CC(=O)[C@]2(C)CC[C@]3(C)C(=CC[C@@H]4[C@@]5(C)CC[C@H](O)[C@](C)(CO)[C@@H]5CC[C@]43C)[C@@H]2C1,-5,-19,-8,-7,-5
COc1ccc(S(=O)(=O)n2c(SCC(=O)NCCc3ccccc3)nc3ccccc32)cc1,-10,7,-2,-11,12
CCn1cc(CN2C[C@@H](c3cc(F)cc(F)c3)[C@@]3(CCCCC(=O)N3)C2)c(C)n1,12,15,1,10,5
O=C(O)c1ccc(-c2ccc(C3NC(=O)c4ccccc4N3)o2)cc1 (centres undefined),-138,0,4,-37,-31
